“And” between values parts separate entries of the source, which are not always exact repeats. Equal entries are not always repeated. Results filed as inconclusive are left out. The source made the active and inactive calls. Unless noted, calls follow the shape of the dose curve; as a rule, active = well fitted curve in the direction sought with a large enough effect; inconclusive = small, poorly fitted or top-dose-only effect, or another doubt; inactive = no such curve, though single readings can be large; an effect the other way counts as inactive or inconclusive.
How the values were obtained:
[1] = qHTS for differential inhibitors of proliferation of Plasmodium falciparum line GB4 (AID 1816); settings: Potency: Plasmodium falciparum GB4 proliferation inhibition;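 also: potency is read from the fitted curve at half-maximal effect; parasite growth measured after 72 h incubation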
[2] = qHTS for differential inhibitors of proliferation of Plasmodium falciparum line 3D7 (AID 1876); also: potency is read from the fitted curve at half-maximal effect
[3] = qHTS for differential inhibitors of proliferation of Plasmodium falciparum line D10 (AID 1877);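 also: potency is read from the fitted curve at half-maximal effect; parasites grown with compound for 72 h before DNA staining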
[4] = qHTS for differential inhibitors of proliferation of Plasmodium falciparum line Dd2 (AID 1882); settings: Potency: Plasmodium falciparum Dd2 proliferation inhibition; also: potency is read from the fitted curve at half-maximal effect; nearly all actives have a fitted effect of over 65% in size
Summary of the method: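 SYBR Green DNA fluorescence (ex 485, em 535 nm) after overnight lysis quantifies parasite growth; compound exposure lasted 72 h at 37 C on infected red cells at 2.5% hematocrit, 0.3% parasitemia (final). Artemisinin 0.29 uM and vehicle wells define normalization.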

[5] = qHTS for differential inhibitors of proliferation of Plasmodium falciparum line W2 (AID 1883); settings: Potency: Plasmodium falciparum W2 proliferation inhibition;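 also: potency is read from the fitted curve at half-maximal effect; parasites grown with compound for 72 h before lysis and staining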
[6] = target: ATP-dependent DNA helicase Q1 (Homo sapiens) (UniProt P46063); test: qHTS Validation Assay for Inhibitors of RecQ-Like Dna Helicase 1 (RECQ1) (AID 2353)
ATP-dependent DNA helicase Q1 (Homo sapiens), sequence (P46063 whole entry, looked up): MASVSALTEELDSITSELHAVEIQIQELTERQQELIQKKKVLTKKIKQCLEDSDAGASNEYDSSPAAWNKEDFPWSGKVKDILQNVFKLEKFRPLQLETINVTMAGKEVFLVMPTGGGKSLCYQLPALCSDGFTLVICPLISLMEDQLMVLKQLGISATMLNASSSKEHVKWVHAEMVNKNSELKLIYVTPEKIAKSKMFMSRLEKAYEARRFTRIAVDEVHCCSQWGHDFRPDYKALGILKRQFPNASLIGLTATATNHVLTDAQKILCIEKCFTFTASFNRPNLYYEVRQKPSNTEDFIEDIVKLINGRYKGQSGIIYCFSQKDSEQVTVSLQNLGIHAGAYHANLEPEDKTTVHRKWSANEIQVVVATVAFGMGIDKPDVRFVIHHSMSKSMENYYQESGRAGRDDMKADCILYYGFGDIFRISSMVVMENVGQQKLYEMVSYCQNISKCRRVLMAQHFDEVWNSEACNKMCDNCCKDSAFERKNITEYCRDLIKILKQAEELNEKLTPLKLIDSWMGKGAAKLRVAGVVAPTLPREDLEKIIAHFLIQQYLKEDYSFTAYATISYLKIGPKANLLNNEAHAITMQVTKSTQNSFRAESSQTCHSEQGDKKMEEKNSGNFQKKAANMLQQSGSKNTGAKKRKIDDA
Summary of the method: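 RECQ1T1 50 nM; forked duplex (20 bp + 30-nt ss tails) 200 nM, ATP 2 mM final; pH 8.0, 2 mM MgCl2, 2.5 ug/ml poly(dI-dC); 15 min compound preincubation; discontinuous kinetic read over 2 h at RT.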

[7] = Cytometric Cell-Based qHTS for Inhibitors of the mTORC1 Signaling Pathway in MEF (Tsc2-/-, p53-/-) Cells (AID 2660);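 also: Tsc2 and p53 null MEFs carrying empty vector with compound for 24 h; percent of cells above a phospho-rpS6 to PI ratio cutoff in each well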
Summary of the method: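 Readout: Alexa-488 phospho-rpS6 (Ser235/236) intensity divided by PI intensity, thresholded against 7.5 nM rapamycin wells and reported as % positive cells. PI cell count served as the viability measure. Compound exposure was 24 hrs at 37 degree Celsius.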

[8] = High Content Imaging Cell-Based qHTS for Inhibitors of the mTORC1 Signaling Pathway in MEF (Tsc2-/-, p53-/-) Cells (AID 2666); settings: at 38.3 µM (top of the series);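 also: percent of cells scored positive for phospho-rpS6 Ser235/236 immunostaining by imaging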
Summary of the method: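 Inhibition of rpS6 phosphorylation is measured by immunofluorescence imaging in empty-vector Tsc2-/-, p53-/- mouse embryonic fibroblasts after 24 hrs compound exposure at 37 degree Celsius. Results are reported as % positive cells per well.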

[9] = High Content Imaging Cell-Based qHTS for Inhibitors of the mTORC1 Signaling Pathway in MEF Cells (AID 2667);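 also: Tsc2-/- p53-/- MEFs stably re-expressing wild-type Tsc2 exposed 24 h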
Summary of the method: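 Fixed-cell imaging of phospho-S6 (Ser235/236, Alexa-488) after 24 hrs of compound treatment at 37 degree Celsius. Signal was normalized to Hoechst, and thresholds from the highest and lowest wells split cells into % active versus % non-active.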

[10] = Validation screen for small molecules that induce DNA re-replication in MCF 10A normal breast cells (AID 463097); also: potency is read from the fitted curve at half-maximal effect; nearly all actives have a fitted effect of over 60% in size
Summary of the method: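 Image-based qHTS: normal breast cells are incubated with compound for 48 hr, stained with Hoechst, and scanned for total nuclear fluorescence. Compounds raising the fraction of nuclei with elevated DNA content count as re-replication inducers.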

[11] = target: Ubiquitin carboxyl-terminal hydrolase 2 (Homo sapiens) (UniProt O75604); test: qHTS Validation Assay for Inhibitors of Ubiquitin-specific Protease USP2a Using CHOP2 as the Reporter (AID 463106)
Summary of the method: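 Inhibition is expressed relative to NEM as the full-inhibition control, with concentration-response curves classed by fit quality, magnitude and activity. Enzyme (USP2 core, 10nM) meets 25nM Ub-CHOP2 after compound preincubation; readings are taken at 60min.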

[12] = target: DNA polymerase III PolC-type (Bacillus subtilis (strain 168)) (UniProt P13267); test: qHTS Validation Assay for the Inhibitors of DNA Replication in Gram-Positive Bacteria (AID 485295);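 also: reconstituted holoenzyme with PolC plus beta clamp SSB and primase; PicoGreen fluorescence of double-stranded DNA made on primed circular M13 template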
DNA polymerase III PolC-type (Bacillus subtilis (strain 168)), sequence (P13267 whole entry, looked up): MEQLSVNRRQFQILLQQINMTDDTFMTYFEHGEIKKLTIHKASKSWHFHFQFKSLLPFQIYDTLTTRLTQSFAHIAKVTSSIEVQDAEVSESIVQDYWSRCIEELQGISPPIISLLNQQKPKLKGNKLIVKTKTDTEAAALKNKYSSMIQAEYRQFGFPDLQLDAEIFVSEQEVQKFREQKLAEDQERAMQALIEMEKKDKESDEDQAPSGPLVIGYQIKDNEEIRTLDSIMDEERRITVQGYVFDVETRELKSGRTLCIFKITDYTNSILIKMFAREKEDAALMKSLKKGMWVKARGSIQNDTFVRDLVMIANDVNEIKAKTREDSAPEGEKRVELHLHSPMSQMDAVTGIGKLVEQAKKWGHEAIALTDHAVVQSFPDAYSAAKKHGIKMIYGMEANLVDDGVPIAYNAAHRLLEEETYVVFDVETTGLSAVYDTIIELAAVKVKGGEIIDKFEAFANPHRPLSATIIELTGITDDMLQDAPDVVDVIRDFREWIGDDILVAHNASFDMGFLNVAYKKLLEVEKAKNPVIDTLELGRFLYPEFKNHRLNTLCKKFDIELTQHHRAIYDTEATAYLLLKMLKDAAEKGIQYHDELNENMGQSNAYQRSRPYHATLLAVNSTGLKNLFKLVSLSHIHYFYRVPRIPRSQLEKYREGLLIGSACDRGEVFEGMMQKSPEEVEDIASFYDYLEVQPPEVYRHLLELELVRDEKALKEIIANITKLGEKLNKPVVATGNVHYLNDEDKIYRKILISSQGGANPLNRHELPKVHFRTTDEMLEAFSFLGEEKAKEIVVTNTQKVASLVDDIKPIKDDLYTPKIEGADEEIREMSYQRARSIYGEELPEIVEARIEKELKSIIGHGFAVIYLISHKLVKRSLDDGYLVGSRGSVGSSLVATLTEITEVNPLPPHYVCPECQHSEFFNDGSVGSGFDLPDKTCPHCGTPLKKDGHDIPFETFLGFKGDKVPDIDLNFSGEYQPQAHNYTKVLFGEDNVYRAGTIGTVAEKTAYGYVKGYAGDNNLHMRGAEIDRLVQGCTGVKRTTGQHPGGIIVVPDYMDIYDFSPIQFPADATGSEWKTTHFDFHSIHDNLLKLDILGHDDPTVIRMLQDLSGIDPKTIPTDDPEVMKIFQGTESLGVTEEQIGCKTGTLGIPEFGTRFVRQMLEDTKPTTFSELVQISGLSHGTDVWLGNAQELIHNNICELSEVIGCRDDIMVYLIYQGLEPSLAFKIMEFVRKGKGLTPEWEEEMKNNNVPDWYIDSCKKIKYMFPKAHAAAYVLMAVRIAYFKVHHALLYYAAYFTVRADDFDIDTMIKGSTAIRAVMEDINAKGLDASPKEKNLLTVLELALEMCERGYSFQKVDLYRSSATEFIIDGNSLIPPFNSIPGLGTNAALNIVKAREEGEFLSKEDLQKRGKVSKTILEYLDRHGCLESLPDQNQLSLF
Summary of the method: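 First, compound is mixed with the reconstituted replication complex and held at room temperature. Next, circular single-stranded M13Gori with nucleotides starts synthesis. Finally, PicoGreen in EDTA halts the reaction and stains double-stranded product for fluorescence reading.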

[13] = target: Tumor susceptibility gene 101 protein (Homo sapiens) (UniProt Q99816); test: qHTS Validation Assay for Iinhibitors of HIV-1 Budding by Blocking the Interaction of PTAP/TSG101 (AID 485342; calls by dose curve)
Tumor susceptibility gene 101 protein (Homo sapiens), sequence (Q99816 whole entry, looked up, the tested form may be a part): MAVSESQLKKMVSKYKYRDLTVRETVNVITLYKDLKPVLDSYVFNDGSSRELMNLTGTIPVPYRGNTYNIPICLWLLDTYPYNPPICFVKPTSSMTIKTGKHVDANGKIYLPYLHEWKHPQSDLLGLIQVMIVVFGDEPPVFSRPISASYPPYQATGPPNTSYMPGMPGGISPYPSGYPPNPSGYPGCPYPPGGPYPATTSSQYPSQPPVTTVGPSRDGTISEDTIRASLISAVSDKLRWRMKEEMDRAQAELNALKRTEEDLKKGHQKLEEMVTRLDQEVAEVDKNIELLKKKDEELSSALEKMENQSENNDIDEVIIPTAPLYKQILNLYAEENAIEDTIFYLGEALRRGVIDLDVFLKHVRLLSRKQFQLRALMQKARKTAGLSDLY
Summary of the method: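 Binding of a FITC-tagged PTAP-motif peptide (50 nM) to the Tsg101 binding domain (10 uM) is monitored by fluorescence polarization. Compounds are pin-delivered before peptide addition, and incubation runs 20 min at room temperature.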

[14] = target: Beta-2 adrenergic receptor (Homo sapiens) (UniProt P07550); test: qHTS validation assay of beta-arrestin-biased ligands of beta2-adrenergic receptor (AID 485366)
Beta-2 adrenergic receptor (Homo sapiens), sequence (P07550 whole entry, looked up): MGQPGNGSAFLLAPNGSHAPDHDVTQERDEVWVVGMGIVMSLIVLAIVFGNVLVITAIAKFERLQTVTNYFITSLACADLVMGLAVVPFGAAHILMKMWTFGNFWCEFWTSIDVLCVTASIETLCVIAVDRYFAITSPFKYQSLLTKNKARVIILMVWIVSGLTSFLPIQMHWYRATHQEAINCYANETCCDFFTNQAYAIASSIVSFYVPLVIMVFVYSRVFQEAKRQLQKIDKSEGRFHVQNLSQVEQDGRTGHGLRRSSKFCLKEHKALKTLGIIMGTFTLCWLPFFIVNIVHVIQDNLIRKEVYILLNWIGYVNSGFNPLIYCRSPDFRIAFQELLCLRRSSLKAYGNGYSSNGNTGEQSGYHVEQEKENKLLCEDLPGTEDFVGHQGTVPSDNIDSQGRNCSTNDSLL
Summary of the method: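 Agonist activity is measured as luciferase luminescence downstream of beta-arrestin recruitment to recombinant beta2-AR in Tango cells. Exposure lasts 18 hr at 37 degrees C, and curves are categorized by r2, response size and activity.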

[15] = target: Thioredoxin reductase 1, cytoplasmic (Rattus norvegicus) (UniProt O89049); test: qHTS Assay for Inhibitors of Mammalian Selenoprotein Thioredoxin Reductase 1 (TrxR1) (AID 488773); settings: Potency: inhibition;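 also: drop in NADPH fluorescence over an 8 min run after selenite addition; nearly all actives have a fitted effect of over 40% in size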
Summary of the method: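 Inhibition is scored from the loss of NADPH fluorescence between first and last reads of an 8-min kinetic run. Selenite (400 uM) was the substrate, added after 15 min compound preincubation at room temperature.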

[16] = target: Flap endonuclease 1 (Homo sapiens) (UniProt P39748); test: qHTS Validation Assay for the Inhibitors of Human Flap endonuclease 1 (FEN1) (AID 488816); also: potency is read from the fitted curve at half-maximal effect
Summary of the method: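 Steps: add FEN1 (10 nM reagent) or buffer only; pin compounds; hold 15 min at room temperature; start with substrate, 50 nM final; read at 0 and 15 min; correct, normalize and fit a four-parameter Hill curve.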

[17] = target: M-phase phosphoprotein 8 (Homo sapiens) (UniProt Q99549); test: qHTS Validation Assay for Inhibitors for MPP8 Chromodomain Interactions with Methylated Histone Tails (AID 488949); also: potency is read from the fitted curve at half-maximal effect; nearly all actives have a fitted effect of over 55% in size
M-phase phosphoprotein 8 (Homo sapiens), sequence (Q99549 whole entry, looked up): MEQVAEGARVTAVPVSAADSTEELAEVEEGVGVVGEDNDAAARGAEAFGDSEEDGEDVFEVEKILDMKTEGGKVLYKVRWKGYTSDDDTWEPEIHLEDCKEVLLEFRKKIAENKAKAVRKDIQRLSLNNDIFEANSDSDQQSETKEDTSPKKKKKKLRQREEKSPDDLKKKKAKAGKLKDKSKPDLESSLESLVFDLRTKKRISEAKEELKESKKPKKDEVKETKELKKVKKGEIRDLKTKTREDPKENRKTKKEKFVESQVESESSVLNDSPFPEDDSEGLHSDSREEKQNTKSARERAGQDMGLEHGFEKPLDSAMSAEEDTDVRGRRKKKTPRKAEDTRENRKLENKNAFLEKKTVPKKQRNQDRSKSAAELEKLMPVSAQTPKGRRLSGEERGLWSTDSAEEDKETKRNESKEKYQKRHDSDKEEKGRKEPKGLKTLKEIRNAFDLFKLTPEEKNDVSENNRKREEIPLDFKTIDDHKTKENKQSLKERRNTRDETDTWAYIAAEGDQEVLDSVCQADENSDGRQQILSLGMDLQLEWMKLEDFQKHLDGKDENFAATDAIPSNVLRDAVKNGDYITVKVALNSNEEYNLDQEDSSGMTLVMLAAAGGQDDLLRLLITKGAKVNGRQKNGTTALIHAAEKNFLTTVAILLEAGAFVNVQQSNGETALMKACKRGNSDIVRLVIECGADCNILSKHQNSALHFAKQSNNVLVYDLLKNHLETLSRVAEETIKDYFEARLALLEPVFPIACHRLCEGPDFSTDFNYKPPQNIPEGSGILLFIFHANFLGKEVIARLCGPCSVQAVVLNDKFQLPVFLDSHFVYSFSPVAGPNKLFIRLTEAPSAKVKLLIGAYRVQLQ
Summary of the method: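 50 nM MPP8 + 50 nM b-H3K9me3 peptide, PBS pH 7.4/0.01% Tween-20, 30 min RT; + cpd 30 min RT; + AlphaScreen donor/Ni-chelate acceptor beads 10 ug/mL final, 30 min dark; luminescence read.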

[18] = target: Transient receptor potential cation channel subfamily V member 1 (Homo sapiens) (UniProt Q8NER1); test: HTS Assay for Compounds that Act as Enhancers of the Vanilloid Receptor 1 (AID 488979)
Summary of the method: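 TRPV1-expressing cells loaded with Fluo-8 calcium dye; compounds added and calcium influx read kinetically for 3 min (agonist phase), then capsaicin at EC20 added and read 2 min more for enhancement. Fluorescence ex 480/em 520 nm.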

[19] = target: Thyrotropin receptor (Homo sapiens) (UniProt P16473); test: qHTS Assay for Antagonists of the Thyroid Stimulating Hormone Receptor (AID 488980)
Thyrotropin receptor (Homo sapiens), sequence (P16473 whole entry, looked up): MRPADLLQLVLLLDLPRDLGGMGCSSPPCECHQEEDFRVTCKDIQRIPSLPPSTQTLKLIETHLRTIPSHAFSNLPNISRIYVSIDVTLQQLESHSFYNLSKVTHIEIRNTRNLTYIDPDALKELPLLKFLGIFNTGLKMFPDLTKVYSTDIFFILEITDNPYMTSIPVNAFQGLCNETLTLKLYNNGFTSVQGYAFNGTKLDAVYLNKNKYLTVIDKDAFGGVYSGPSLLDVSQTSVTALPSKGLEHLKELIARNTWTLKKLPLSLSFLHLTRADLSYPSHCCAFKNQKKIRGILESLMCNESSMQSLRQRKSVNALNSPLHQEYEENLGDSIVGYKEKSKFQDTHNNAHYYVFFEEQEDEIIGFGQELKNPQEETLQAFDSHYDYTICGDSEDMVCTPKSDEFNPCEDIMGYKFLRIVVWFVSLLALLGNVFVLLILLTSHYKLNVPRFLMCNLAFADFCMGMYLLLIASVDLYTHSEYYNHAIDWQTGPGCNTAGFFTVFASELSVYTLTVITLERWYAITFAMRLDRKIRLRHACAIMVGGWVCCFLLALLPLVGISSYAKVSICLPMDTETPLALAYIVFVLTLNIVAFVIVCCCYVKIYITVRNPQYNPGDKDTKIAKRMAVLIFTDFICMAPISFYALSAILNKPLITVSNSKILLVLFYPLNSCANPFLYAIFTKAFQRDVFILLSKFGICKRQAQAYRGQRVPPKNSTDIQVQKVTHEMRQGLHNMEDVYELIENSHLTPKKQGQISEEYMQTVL
Summary of the method: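 Readout is cAMP by HTRF competition between cellular cAMP and cAMP-d2 for a cryptate-labelled antibody. Antagonism was assessed in TSHR-transfected HEK293 cells stimulated with 4 nM TSH (EC80, final) in the presence of RO 20-1724.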

[20] = target: D(1A) dopamine receptor (Homo sapiens) (UniProt P21728); test: HTS Assay for Allosteric Agonists of the Human D1 Dopamine Receptor: Primary Screen for Agonists (AID 488981)
D(1A) dopamine receptor (Homo sapiens), sequence (P21728 whole entry, looked up): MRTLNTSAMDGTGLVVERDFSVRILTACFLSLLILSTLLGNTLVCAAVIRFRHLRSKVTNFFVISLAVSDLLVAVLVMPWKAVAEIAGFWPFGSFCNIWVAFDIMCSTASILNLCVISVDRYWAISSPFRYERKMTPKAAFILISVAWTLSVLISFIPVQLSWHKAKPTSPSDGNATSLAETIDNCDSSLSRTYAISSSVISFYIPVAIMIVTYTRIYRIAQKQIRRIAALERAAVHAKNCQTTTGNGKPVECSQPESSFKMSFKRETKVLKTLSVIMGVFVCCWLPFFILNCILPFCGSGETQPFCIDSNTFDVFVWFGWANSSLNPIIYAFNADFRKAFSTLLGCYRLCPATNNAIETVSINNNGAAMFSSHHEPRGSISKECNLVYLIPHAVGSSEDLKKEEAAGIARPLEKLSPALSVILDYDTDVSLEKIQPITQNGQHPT
Summary of the method: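 Tetracycline-induced HEK293 T-REx cells force-coupled to calcium signalling were incubated overnight at 30 C and dye-loaded at room temperature. Calcium flux over 180 s after compound addition flagged agonists; a further 180 s read after EC20 dopamine flagged potentiators.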

[21] = target: D(1A) dopamine receptor (Homo sapiens) (UniProt P21728); test: HTS Assay for Allosteric Agonists of the Human D1 Dopamine Receptor: Primary Screen for Antagonists (AID 488983);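 also: calcium flux response to an EC80 dopamine challenge measured with no-wash dye; nearly all actives have a fitted effect of over 65% in size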
Summary of the method: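 Calcium-flux read-out in inducible HEK293 T-REx cells expressing D1, dye-loaded 30–90 min at room temperature. Kinetic reads: 180 s after compound (agonist phase), then 180 s after an EC80 dopamine challenge.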

Measured: Potency

N#C/C(=C\c1ccc(O)c(O)c1)C(=O)Nc1ccccc1
active: [1] 14.1 µM | [2] 12.6 µM | [3] 10 µM | [4] 12.6 µM | [5] 7.94 µM | [10] 12.6 µM | [16] 18.9 µM | [17] 12.6 µM and 10.6 µM
inactive: [6] | [7] | [8] | [9] | [11] | [12] | [13] | [14] | [15] | [18] | [19] | [20] | [21]
